Shiga toxin inh: Shiga toxin inhibition | inhibition, % at 38.7 µM | Vero cells, Shiga toxin protein synthesis inhibition reporter | actives 9.2% (n = 290,000); in the data active = inhibition mostly above about 28%, no sharp cut-off; inactive = mostly below about 43%; note: 0% is about no effect
Pf growth 48h: inhibits P. falciparum growth in the first generation, 48 h; P. falciparum luciferase growth in erythrocytes, 48 h; Potency, µM (doses to about 28.7 µM), inactives show at the top dose activity change, negative = inhibition, actives largely listed as inhibitors; actives 5.9% (n = 310,000); note: potency is the fitted concentration of half-maximal effect; % is set by controls: 0 for no effect and ±100 for the full control effect
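Cell-based growth assay: transgenic P. falciparum expressing firefly luciferase, cultured in red cells within RPMI 1640 containing 0.5% w/v Albumax, 24 mM bicarbonate and gentamycin. A drop in luciferase activity indicates inhibition.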
CHX counter: counter-screen hit for Shiga toxin inhibitors, cycloheximide; cell reporter, cycloheximide protein synthesis inhibition counterscreen; max response, %; actives 12% (n = 300,000); AID 2314; in the data active = max response mostly above about 13%, no sharp cut-off; inactive = mostly below about 14%; note: read at 38.3 µM for the half of the compounds with a filed dose; 0% is about no effect
Pf growth 96h: P. falciparum growth inhibition at 96 hours; Potency, µM (highest dose often 28.7 µM), for the others: top-dose activity change, negative = inhibition, hits mostly inhibitors; P. falciparum luciferase reporter growth, 96 h; actives 6.9% (n = 320,000); note: potency is the fitted concentration of half-maximal effect; % is set by controls: 0 for no effect and ±100 for the full control effect
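Compounds incubated with erythrocytes infected by luciferase-expressing P. falciparum (2% hematocrit, 0.05% parasitemia final) for 96 hours, 37 C in 5% CO2. Growth inhibition scored as decreased luciferase luminescence.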
NS1 function inh: influenza NS1 inhibition | Potency, µM (highest dose often 46.1 µM), for inactives: top-dose activity, positive = more growth | actives 0.4% (n = 270,000); calls by dose curve; note: potency is the fitted concentration of half-maximal effect; actives are rising curves; nearly all actives have a fitted effect of over 50% in size
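S. cerevisiae expressing influenza A NS1, grown in glucose, washed, then diluted 1:100 into pH 6.0 -URA galactose medium with 23 nl compound. Growth recovery read as OD600; NS1-free strain serves as control.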
Giardia FBPA inh: Giardia lamblia aldolase inhibition | actives 0.71% (n = 290,000) | purified Giardia FBPA | Potency, µM (doses to about 59.6 µM), without a hit: at the highest dose activity, negative = inhibition, actives largely listed as inhibitors | A8B2U2; note: potency is the fitted concentration of half-maximal effect; % is set by controls: 0 for no effect and ±100 for the full control effect; nearly all actives have a fitted effect of over 55% in size
Target sequence (A8B2U2 whole entry, looked up): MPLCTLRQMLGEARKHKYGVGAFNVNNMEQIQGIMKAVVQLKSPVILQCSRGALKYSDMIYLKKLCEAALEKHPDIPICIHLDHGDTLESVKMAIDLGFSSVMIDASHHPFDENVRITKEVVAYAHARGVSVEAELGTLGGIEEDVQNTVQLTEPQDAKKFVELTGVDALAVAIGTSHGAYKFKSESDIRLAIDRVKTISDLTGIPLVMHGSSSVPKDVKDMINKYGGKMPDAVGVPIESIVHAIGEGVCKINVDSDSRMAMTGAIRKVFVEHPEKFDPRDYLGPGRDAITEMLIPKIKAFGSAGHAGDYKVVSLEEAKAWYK
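40 nM FBPA preincubated 10 min at RT with compound (up to 57.5 uM final), then substrate plus GAPDH/TPI/NAD/arsenate coupling and diaphorase/resazurin added. Fluorescence read after 20 min at RT, 525/598 nm.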
* = called active by the depositor; i = inactive; u = inconclusive; x = no result shown; [ ] = remark or other dose. This is a sample that favours compounds with a hit; in the whole collection about 21% have one here. Unless noted, calls come from the whole dose curve; as a rule, active = well fitted curve in the direction sought with a large enough effect; inconclusive = small, poorly fitted or top-dose-only effect, or another doubt; inactive = no such curve, though single readings can be large; an effect the other way counts as inactive or inconclusive.

SMILES	Shiga toxin inh	Pf growth 48h	CHX counter	Pf growth 96h	NS1 function inh	Giardia FBPA inh
COc1ccccc1/C=N/NC(=O)C1=NNC(c2ccccc2)(c2ccccc2)C1	13	7.4µM*	2	u	-6%	-3%
O=C(O)c1cc(=O)[nH]c(SCc2ccccc2)n1	x	x	x	x	3%	x
Cc1cccc(NC(=O)c2ccc(S(=O)(=O)N3CCOCC3)cc2)n1	10	9%	4	6%	x	3%
O=C(NC(=S)Nc1ccc2oc(-c3cccnc3)nc2c1)c1cccc(Cl)c1	-8	43%	-2	-19%	17%	-2%
CC(=O)c1ccc(S(=O)(=O)N(C)CCCC(=O)N2CCN(c3ncccn3)CC2)cc1	x	u	x	12µM*	x	x
O=C(O)[C@@H]1[C@@H](C(=O)NCc2cccnc2)[C@@H]2C=C[C@@H]1O2	x	x	x	x	1%	x
COC(=O)c1c(NC(=O)c2ccc(S(=O)(=O)N3CCOCC3)cc2)sc2c1CCN(C)C2	-6	13µM*	-2	u	-9%	1%
C[N+](C)(C)c1ncnc2c1ncn2[C@@H]1C[C@H](O)[C@@H](CO)O1	x	x	x	x	0%	x
CNC(=O)COc1coc(CN2CCN(c3ccccc3)CC2)cc1=O	-9	7%	-2	-14%	0%	x
CCCC(Cn1cncn1)c1ccc(Cl)cc1Cl (stereo not given)	-10	x	-6	x	x	-9%
CN(C)CC(O)CN1C(=O)NC(C)(C)C1=O (stereo not given)	-5	12%	-2	2.1µM*	4%	-1%
O=C(/C=C/Nc1ccccc1F)c1cccs1	30*	148%	45*	u	-19%	1%
CC1=CC(=O)N(c2ccc(C)cc2)C1c1ccc(Cl)cc1 (stereo not given)	9	u	4	u	-1%	7%
COC(=O)c1ccc(NC(=O)c2ccccc2SC)cc1	46*	66%	27*	96%	-43%	-10%
O=C(Nc1ccccc1-c1ccccc1)NC1CC2CCCC(C1)N2Cc1ccc(F)cc1 (stereo not given)	-17	12µM*	5	34%	-1%	1%
c1ccc2c(c1)CCc1c-2nc2ccccc2c1N1CCOCC1	-6	15µM*	2	u	-8%	2%
O=C(Nc1ccccc1OC(F)F)c1cc2c(s1)CCC2	43*	78%	40*	109%	-14%	2%
CCOC(=O)CNC(=O)c1cccnc1Oc1ccc(Cl)cc1	-3	34%	-4	-11%	2%	0%
O=C(CCc1ccccc1Cl)Nc1cc2c(cc1C(=O)O)OCCCO2	x	26%	x	8%	x	x
O=C(CCCC(=O)Nc1cccc(Br)c1)N/N=C/c1cc([N+](=O)[O-])ccc1O	4	10µM*	1	34%	-3%	29%
CN1CCCN(S(=O)(=O)c2ccccc2)c2nc3ccccc3nc21	x	57%	x	-13%	x	x
CC1(C)CC(NC(=O)COc2ccc3c4c(c(=O)oc3c2)CCCC4)CC(C)(C)N1	-16	u	-2	u	14%	5%
O=C(CCc1ccc(S(=O)(=O)N2CCOCC2)cc1)Nc1nc(COc2ccccc2)cs1	-17	12µM*	1	x	-1%	-1%
CCCCC(=O)Nc1ccc(C(=O)NNC(=O)c2ccc(C)c(Br)c2)cc1	-2	2%	1	-7%	8%	3%
CN(C)CCCN(Cc1cc2cc3c(cc2[nH]c1=O)OCO3)C(=S)Nc1ccccc1	31*	u	14	u	3%	-3%
SMILES	Shiga toxin inh	Pf growth 48h	CHX counter	Pf growth 96h	NS1 function inh	Giardia FBPA inh
CC(C)(C)c1ccc(C(=O)NCC(=O)OCC(=O)Nc2ccccc2[N+](=O)[O-])cc1	45*	26%	41*	53%	-34%	-10%
CCc1ccc(C(=O)NNC(=O)c2ccc(OCC(=O)N3CCOCC3)c(OC)c2)cc1	x	4%	x	0%	x	x
COc1ccc(Cl)cc1S(=O)(=O)NC(C)C(=O)NCc1cccnc1 (stereo not given)	-18	28%	-4	0%	-4%	3%
Cc1cc(NC(=O)CCSc2ccccc2)no1	36*	29%	24*	33%	4%	2%
CCN(CC)C(=S)SCC(=O)c1ccc(F)cc1	60*	162%	40*	106%	0%	2%
Fc1ccc(-n2nnc(-c3nccs3)n2)cc1	54*	256%	38*	i	-5%	3%
CC(C)(C)OC(=O)N1CCC(c2c(C(=O)NC3CC3)cnn2-c2ccccc2)CC1	-4	12µM*	-1	15%	-2%	4%
Cc1ccc2[nH]c(C)c(CC(=O)O)c2c1	36	u	7	x	9%	u
Cc1cc2c(s1)c(C#N)c(C(=O)NCc1ccccc1F)n2C	x	-5%	x	-2%	x	x
O=C(c1cc2ccccc2oc1=O)N1CCCN(C(=O)c2cc3ccccc3oc2=O)CC1	x	x	x	x	4%	x
CCN(CC)S(=O)(=O)c1cc(-c2nnc(-c3ccc(Br)cc3)o2)ccc1Cl	19	-2%	-3	3.3µM*	-9%	1%
CC(=O)c1cccc(NC(=O)CCn2c(=S)oc3ccccc32)c1	-6	18%	-1	16%	9%	-4%
CCOC(=O)N1CCN(C(=O)c2cc3c(s2)-c2ccccc2OC3)CC1	14	0%	8	8.3µM*	-21%	-1%
CC(C)(C)CC(=O)Nc1cc2c3c(c1)CC(=O)N3CCC2	-13	18%	-3	29%	14%	2%
Cc1ccc(-n2cc(CNCC3CC(=O)N(C4CC4)C3)c(-c3cccc(C)c3)n2)cc1 (stereo not given)	3	u	-2	12µM*	-6%	1%
CC(=O)[O][Hg][c]1ccccc1	x	1.5µM*	x	3µM*	x	18µM*
CN1/C(=C/C(=O)c2cccs2)Sc2ccccc21	48	x	43*	-63%	-170%	u
CCOC(=O)N1CCN(C(=O)CN(C)S(=O)(=O)c2ccc(F)cc2)CC1	7	34%	5	9%	-2%	9%
CCCCOc1ccc(N(CC(=O)NC2CCCC2)C(=O)CCC(=O)Nc2ccccn2)cc1	-9	0%	-5	-3%	-5%	0%
COC(=O)N1CCC2(CC1)CCN(c1ccncc1)CC2	x	x	x	x	x	0%
O=C(N[C@@H](Cc1ccccc1)C(=O)O)c1cccnc1	-5	x	-9	2.9µM*	u	-5%
CCOC(=O)C1(Cc2cccc(OC)c2)CCN(Cc2cc(OC)ccc2OC)CC1	-3	u	-1	10µM*	-2%	0%
Cc1cccnc1NC(=O)Nc1cccc(C(F)(F)F)c1	-12	-9%	3	x	0%	-8%
Cc1nc2ccc(OC(=O)c3ccccc3)cc2s1	19	-14%	13*	-11%	-31%	2%
